Experimental data as given in ChEMBL document CHEMBL3433997, “St. Jude Leishmania screening dataset” (2016).

Each compound was assayed against Glucose transporter (Leishmania mexicana) (UniProt O61059) (assay: ST_JUDE_LEISH: Cytotoxicity at 2uM final concentration against transgenic Leishmania Mexicana promastigotes LmGT2 that are glucose transport deficient and complemented with the L. Mexicana glucose transporter 2. Activity is measured by DNA content using SYBR green in vitro).
Type: functional
With Oc1ccc(CCNc2nc(NCCCOc3ccccc3-c3ccc(F)cc3)nc(N3CCNCC3)n2)cc1 the inhibition was 9.28%. In the case of Cc1cccc(-n2nc(C)c3c2NC(=O)CC3C(=O)c2ccc(Cl)s2)c1 (stereo not given), the inhibition is reported as 2.73%. For COc1cc2c(cc1N1CCN(C)CC1)N(C(=O)Nc1ccc(-c3ccncc3)c(Cl)c1Cl)CC2, the inhibition was 0.64%. Work on COc1c(Br)cc(Br)cc1C(C)=O yielded an inhibition of -0.79%. For C[C@H](NC(=O)[C@H](Cc1ccccc1)NC(=O)OC(C)(C)C)C(=O)N[C@@H](CC1CCCCC1)C(O)CN (stereo not given in full), the inhibition was -1.53%. Cc1ccc(Cn2nc(Cl)c(N3CCCNCC3)cc2=O)cc1NC(=O)Nc1ccc(-c2ccccc2)cc1 showed an inhibition of -1.28%. O=C(NCc1ccccc1)Nc1ccc(-c2cccc(-c3nc4cc(C(F)(F)F)ccc4[nH]3)c2)cc1 was tested, and the inhibition was -1.23%. O=C(Nc1ccc(OC2CCN(Cc3ccc(F)cc3)C2)c(Cl)c1)c1ccccc1 (stereo not given) was tested, and the inhibition was 4.94%. For Cc1cccc2nc(-c3ccc(-c4cccc(CN5CCN(CC6CCCN(C)C6)CC5)c4)s3)[nH]c12 (stereo not given), the inhibition was 0.69%. In the case of OC(CNCc1ccccc1OCc1ccccc1)c1cccc(I)c1 (stereo not given), the inhibition is reported as 0.61%. Cc1cc(N(CCO)CCCN2CCCCC2)nc(Nc2ccc(Cl)cc2)n1 showed an inhibition of 2.41%. CS(=O)(=O)N1CC2(CCN(CCC(NC(=O)Nc3ccccc3)c3ccc(Cl)c(Cl)c3)CC2)c2ccccc21 (stereo not given) showed an inhibition of 3.05%. CNCCNCc1ccc(-c2ccc(-c3nc4cc(F)ccc4[nH]3)s2)cc1 gave an inhibition of 8.77%. COc1ccc(N2CCN(CCCN3CCN(C(=O)c4ccc(/C=C/c5ccc(Cl)c(Cl)c5)cc4)CC3)CC2)c(OC)c1 gave an inhibition of 5.56%. For N#Cc1ccc(CN2CCC(Oc3ccc(NC(=O)c4cccs4)cc3)C2)cc1 (stereo not given), the inhibition was 0.05%. In the case of Oc1ccc2[nH]c(-c3ccc(OC(F)(F)F)cc3)nc2c1CNC1CCCC1, the inhibition is reported as 3.64%. CC(C)Oc1ccc2ccccc2c1CNCCCCCCNCc1c(OC(C)C)ccc2ccccc12 gave an inhibition of 50.6%. Work on Cc1cc(O)c(-c2cc(C(=O)Nc3cccnc3)[nH]n2)cc1C yielded an inhibition of 4.37%. Work on Cc1cc(-c2ccc(NC(=O)N3CCc4cc(Cl)c(N5CCN(C)CC5)cc43)cc2)ccc1C#N yielded an inhibition of 81.7%. CC(=O)N1N=C(c2ccc(Cl)cc2)Sc2c1nc(-c1ccccc1)n2C(C)=O gave an inhibition of 2.48%. COCCn1c(-c2cccc(Cl)c2)nn(-c2ccc([N+](=O)[O-])cc2Cl)c1=S was tested, and the inhibition was 7.62%. Work on Cc1c(CCNC(=O)CCCN2CC(C)CC(C)C2)c2ccccc2n1C (stereo not given) yielded an inhibition of 3.01%. Work on Cc1cc(N[C@@H](Cc2ccccc2)C(=O)NCCc2ccccc2)nc(NCC2CCCCC2)n1 yielded an inhibition of 1.29%. For Cn1c(NC(=O)c2ccc(CNC(=O)c3ccc(O)c(-c4ccc(Cl)c(Cl)c4)c3)cc2)nc2ccccc21, the inhibition was 3.29%. In the case of CC1CCCCC1N(C)C1CCN(CCCNC(=O)C=Cc2cccc(C(F)(F)F)c2)CC1 (stereo not given), the inhibition is reported as 1.79%. For COc1ccc(-c2ccc(NC(=O)c3ccc(Cl)cc3)cc2)cc1CN1CCCN(C)CC1, the inhibition was 5.6%. Compound CN1CCC(N(Cc2ccc(-c3cnc(NCc4ccccc4)nc3)cc2)S(=O)(=O)c2ccccc2)CC1 has an inhibition of 3.05%. Compound O=S(=O)(NCCN1CCCC1)c1ccc(-c2ccccc2CNC2Cc3ccccc3C2)cc1 has an inhibition of 50.5%. For O=C(Nc1ccc(-c2nc3ccccc3[nH]2)cc1)c1ccc(Cl)s1, the inhibition was 1.71%. In the case of Cc1cc2c(cc1C(F)(F)F)N(C(=O)Nc1ccc(C(=O)NCCN3CCCC3)cc1)CC2, the inhibition is reported as -0.08%. Work on NC(=O)c1cccc(C(=O)Nc2cccc(-c3cccc(-c4nc5cc(C(F)(F)F)ccc5[nH]4)c3)c2)c1 yielded an inhibition of 0.83%. In the case of Cc1cc(=NN=Cc2ccc(F)cc2)c2cc(C(F)(F)F)ccc2[nH]1, the inhibition is reported as 0.92%. For Cc1cccc(-c2nn(-c3ccccc3)cc2C(=O)Nc2nnc(C)o2)c1, the inhibition was 2.67%. CCn1c(-c2nonc2N)nc2c(-c3cccc(NC(=O)Nc4cccc(C#N)c4)c3)ncc(OCCCN)c21 showed an inhibition of 2.66%. In the case of CN(C)Cc1cc2c(O)c(Cc3ccccc3)ccc2o1, the inhibition is reported as 3.94%. C=C(F)c1sc(CNCCCNc2nc3ccccc3[nH]2)c(C)c1Br showed an inhibition of 68.7%. Work on O=C(Cc1c[nH]cn1)Nc1cccc(-c2ccc(-c3nc4cc(C(F)(F)F)ccc4[nH]3)cc2)c1 yielded an inhibition of 1.97%. Compound CC1(C)CCCN(c2ncc(-c3cccc(CNCc4ccccc4O)c3)cn2)C1 has an inhibition of 3.18%. Work on COc1cc2nc(N3CCC(CNC(=O)c4ccc(-c5ccc(C#N)cc5C)cc4)CC3)nc(N)c2cc1OC yielded an inhibition of 0.49%. Work on CN(C)CCc1coc2ccc(C(=O)Nc3ccc(-c4ccc(O)cc4)cc3)cc12 yielded an inhibition of 2.77%.
